An excerpt weighted towards active compounds, which were near 4.6% of everything screened.
TRHR PAM: TRH receptor (human) allosteric enhancement; 360,000 tested, 0.66% active; P34981; enhancement, % at 2 µM; TRHR cells, fluo-8 calcium fluorescence, EC20 TRH enhancement; in the data active = enhancement above about 30%; note: 0% is about no effect
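TRHR-expressing cells loaded with fluo-8 calcium dye were read kinetically (ex 480/em 530) during compound addition, then stimulated with an EC20 of TRH (10 nM final). Enhancement of the Gq-mediated intracellular calcium response was scored.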
D1 potentiator: human D1 dopamine receptor positive modulation; P21728; HEK293 TREx D1 cells, calcium flux, dopamine EC20 potentiation; potentiation, % at 10 µM; 360,000 tested, 0.036% active; in the data active = potentiation above about 30%; note: 0% is about no effect
Target sequence (P21728 whole entry, looked up): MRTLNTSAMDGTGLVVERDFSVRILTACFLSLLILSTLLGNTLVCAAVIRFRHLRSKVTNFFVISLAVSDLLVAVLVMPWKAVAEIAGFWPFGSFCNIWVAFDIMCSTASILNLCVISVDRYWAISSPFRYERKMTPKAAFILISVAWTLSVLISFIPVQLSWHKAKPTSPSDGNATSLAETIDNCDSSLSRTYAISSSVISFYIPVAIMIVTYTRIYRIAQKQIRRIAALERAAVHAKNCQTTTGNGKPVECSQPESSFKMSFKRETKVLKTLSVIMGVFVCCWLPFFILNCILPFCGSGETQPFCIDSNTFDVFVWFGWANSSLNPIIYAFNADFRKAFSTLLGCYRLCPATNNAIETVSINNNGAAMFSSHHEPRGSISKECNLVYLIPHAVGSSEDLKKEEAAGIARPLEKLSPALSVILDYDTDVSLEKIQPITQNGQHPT
D1 antag: human D1 dopamine receptor antagonism; P21728; HEK293 TREx D1 cells, calcium flux, dopamine EC80; active compounds read low; activity change, negative = inhibition, % at 10 µM; 360,000 tested, 3.2% active; in the data active = activity change below about -30%; note: % is set by controls: 0 for no effect and ±100 for the full control effect
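Allosteric or orthosteric antagonism assessed as attenuation of the calcium response to EC80 dopamine, added 180 s after compound, in induced HEK293 Trex D1 cells loaded with no-wash calcium dye.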
TRHR ag: TRH receptor (human) agonism | TRHR cells, calcium flux fluo-8, FDSS agonist mode | activation, % at 2 µM | 360,000 tested, 0.18% active; note: 0% is about no effect
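TRHR-expressing cells loaded with fluo-8 calcium dye; 23 nL library compound pin-transferred, kinetic FDSS fluorescence (Ex 480/Em 530) recorded about 180 s for agonist-induced calcium release, before a 10 nM TRH EC20 addition for potentiator mode.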
D1 ag: activates the human D1 dopamine receptor; activation, % at 2 µM; HEK293 T-REx D1 cells, calcium flux, agonist mode; 360,000 tested, 1% active; note: 0% is about no effect
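Agonism was scored from calcium flux recorded over 180 s (1 read/s) after pintool compound addition, following a 10-cycle baseline. Cells were inducible force-coupled HEK293 TREx D1, plated overnight at 30 C and loaded with no-wash calcium dye.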
Numbers without * were called inactive; · = not tested or not shown; ! = not confirmed by another sample. Cut-off read from the data, not from the text of the source, unless noted: active = activation above about 30%; inactive = the rest.

SMILES | TRHR PAM | D1 potentiator | D1 antag | TRHR ag | D1 ag
Cc1oc(-c2ccc(Cl)cc2)nc1CN1CCC(C(=O)NCCCN2CCCC(C)C2)CC1 (configuration not stated) | 7 | -5 | -30* | 0 | 4
CCOC(=O)c1oc2ccccc2c1NC(=O)c1ccccc1OC | 0 | 14 | 58 | 0 | 4
COC(=O)c1sc(N/N=C/c2ccc(C(C)C)cc2)nc1C | 6 | · | -37* | 2 | 3
CC(=O)N(C1=C(O)c2ccccc2C(=O)C1=O)C1CCCCC1 | -9 | -1 | -38* | 0 | 0
Cc1cc(C)n2c(SCc3ccc(Cl)cc3Cl)nnc2n1 | 8 | 10 | 8 | 0 | 42*
CC(C)(C)NC(=O)CN(Cc1ccc2c(c1)OCO2)C(=O)CCC(=O)Nc1nccs1 | 36* | -5 | -9 | 0 | 1
CC(Oc1ccc(-c2ccccc2)cc1)C(=O)N/N=C/c1cccnc1 (configuration not stated) | -3 | -8 | -36* | 0 | 9
Cc1ccc(S(=O)(=O)NCCN2CCN(S(=O)(=O)c3ccccc3Cl)CC2)cc1 | -6 | -7 | -53* | 0 | 7
CN1CCN(CCNC(=O)c2cnn(-c3ccc(Cl)cc3)c2C2CCN(C(=O)OC(C)(C)C)CC2)CC1 | -6 | 1 | -5 | 0 | 2
OC(CN1CCCCC1)Cn1c2ccccc2c2ccccc21 (configuration not stated) | -1 | -6 | 5 | 2 | 16
Cc1cc([N+](=O)[O-])nn1Cc1ccc(C(=O)N/N=C/c2ccc(O)cc2O)cc1 | 3 | -5 | -33* | 0 | 1
O=S(=O)(c1ccc(S(=O)(=O)N2CCCC2)cc1)N1CCCCCC1 | 3 | -4 | -39* | -1 | 3
Cn1c(=NC(=O)C2CC2)sc2cccc(F)c21 | 1 | -6 | -41* | 0 | 3
COc1ccc(-n2nc3c(c2NC(=O)COc2ccccc2F)CS(=O)(=O)C3)cc1 | 11 | -2 | -38* | 0 | 0
CC(=O)Nc1ccc(S(=O)(=O)N(C)CC(=O)NC2=NCCS2)cc1 | 2 | -8 | -31* | 0 | 2
CCOC(=O)c1cnc2c(ccc3ccccc32)c1Cl | -8 | -2 | -53* | 0 | 3
Cc1ccc(S(=O)(=O)c2cn(Cc3cccc(C)c3)c3cc4c(cc3c2=O)OCO4)cc1 | 7 | -4 | -9 | -1 | 15
CCN(C(=O)c1cn(-c2cccc(OC)c2)c(=O)c2ccccc12)c1ccccc1C | -8 | 2 | 2 | 0 | 1
CCc1ccccc1NC(=O)CSc1ncc(S(=O)(=O)c2ccc(C(C)C)cc2)c(N)n1 | -2 | -3 | 20 | 0 | 5
O=C(Nc1ccccc1)Nc1cc(OCC(F)(F)F)cc(OCC(F)(F)F)c1 | -13 | -10 | -33* | 1 | 22
COc1ccc(-n2c3c(c(=O)[nH]c2=O)C(NC(=O)c2ccccc2Cl)(C(F)(F)F)C(=O)N3)cc1 (configuration not stated) | -1 | -3 | 6 | 0 | 1
COc1cccc(NC(=O)Cc2ccccc2)c1 | 4 | -2 | -7 | 0 | 2
CCOC(=O)N1CCN(C(=O)CCS(=O)(=O)c2cc3c(cc2Cl)NC(=O)CO3)CC1 | 0 | -11 | 21 | 0 | 4
CCC(=O)OC1=C(C(C)=O)N(Cc2ccccc2)S(=O)(=O)c2ccccc21 | 1 | 0 | -8 | 0 | 2
Cc1ccc(-c2cc(-c3coc4ccc(Cl)cc4c3=O)c3c(n2)-c2ccccc2OC3)cc1 | 10 | -3 | -2 | -1 | -1
SMILES | TRHR PAM | D1 potentiator | D1 antag | TRHR ag | D1 ag
CCOC(=O)c1cc(-c2ccccc2)n(CCC(=O)Nc2ccc(C(F)(F)F)cc2)c1C | -4 | -6 | 2 | 11 | 85*
COc1ccc(Cl)cc1-n1c(/C=C/c2cccc3ccccc23)nc2ccccc2c1=O | -1 | -1 | -35* | 0 | -3
CCN(C(=O)CSc1nc2ccccc2n1CC(=O)NCc1ccc(OC)cc1)c1ccccc1 | -1 | 3 | -2 | -1 | 35*
O=S(=O)(Cc1ccc(Cl)cc1)N1CCCCCC1 | -2 | 2 | 3 | 0 | 3
CCN(CC(=O)Nc1c(F)cccc1F)C(=O)CNC(=O)c1ccc2ccccc2c1 | 9 | · | 20 | 0 | 11
Cc1nc2c(-c3ccccc3)c(C)nn2c(C)c1CCC(=O)NCc1ccco1 | 2 | -16 | -43* | -1 | 0
CNc1oc(-c2ccc(OCc3ccccc3)cc2)nc1C#N | -7 | -9 | -32* | 0 | 5
CCOc1ccccc1CNc1ncnc2ccc(-c3c(C)noc3C)cc12 | 22 | 6 | -2 | 0 | 3
CCN1CCn2c3c(c4cccc(C)c42)CCCC31 (configuration not stated) | -3 | 7 | 49 | 0 | -4
COc1ccc(CNC(=O)Cc2c(C)c3ccc(O)cc3oc2=O)cc1 | 3 | 2 | -7 | -1 | 2
O=C(CCCc1nc(-c2ccc(Cl)cc2)no1)N1CCOCC1 | -2 | -6 | -41* | 1 | 2
O=C(Nc1ccccc1)Nc1ccc2snnc2c1 | -7 | -5 | -52* | 3 | 25
CCOC(=O)C1CCN(C(=O)c2cc3sc(C)cc3n2C)CC1 | -7 | 2 | 7 | 0 | -1
CCc1ccccc1NC(=O)N1CCC(CN2CCc3ccccc3C2)CC1 | 2 | 3 | -4 | 0 | 5
CC(C)(C)C(=O)Cn1ncc(Cl)c(Cl)c1=O | 32* | -1 | 5 | 0 | 11
CCN(CC)CCCNC(=O)c1cc(Nc2ccc(OC)cc2OC)nc2ccccc12 | -1 | -9 | -12 | 0 | 1
Cc1ccccc1-c1noc(-c2cc3ccccc3oc2=O)n1 | -1 | -3 | -3 | 0 | 2
COc1ccc(C(=O)Nc2ccc(SC(F)F)cc2)cc1 | 10 | -8 | -5 | 0 | 46*
CSC1=N/C(=C\c2cccnc2)C(=O)N1c1ccccc1 | -2 | -9 | -43* | 0 | 3
Cc1ccc(C2C(=O)N(C3CCCCCC3)CC(=O)N2CCC2=CCCCC2)cc1 (configuration not stated) | -3 | 2 | 6 | 0 | -2
O=C(CSc1oc(-c2ccc(F)cc2)nc1S(=O)(=O)c1ccc(Cl)cc1)c1ccccc1 | -7 | 0 | -4 | 1 | 6
CN(Cc1nc(Cc2ccccc2F)no1)Cc1cccc2ncccc12 | 1 | -6 | -40* | 0 | 13

Source: PubChem (National Center for Advancing Translational Sciences (NCATS))
